# Measurements reported in paper PMC7862700, “An all-to-all approach to the identification of sequence-specific readers for epigenetic DNA modifications on cytosine”.
# Assays:
# Test in all cases: DAPPL (digital affinity profiling via proximity ligation, sequencing); 10 mM Tris-HCl pH 7.5, 50 mM NaCl, 1 mM DTT, 4% glycerol, room temperature, 30 min; GST-TFs on glutathione beads, 16-mer random dsDNA library, 0.1% formaldehyde crosslink after washing; high values mean tight binding
# [1] = molecular target: T1, FEV (Homo sapiens, UniProt Q99581 1-238); conditions: protein: recombinant; tags: N-terminal GST; dsDNA, one strand shown
# T1 sequence: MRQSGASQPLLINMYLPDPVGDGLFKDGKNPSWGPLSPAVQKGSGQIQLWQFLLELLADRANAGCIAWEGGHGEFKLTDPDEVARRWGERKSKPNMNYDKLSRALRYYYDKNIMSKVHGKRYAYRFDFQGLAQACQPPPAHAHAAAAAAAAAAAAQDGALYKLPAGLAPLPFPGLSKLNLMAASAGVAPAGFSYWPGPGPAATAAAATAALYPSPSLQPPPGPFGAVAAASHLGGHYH
# How it was run: (§1)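 Binding signal is each hexamer's read frequency for a factor divided by its frequency in the tag-only sample. The factors were GST-fused human transcription factors from yeast, captured on glutathione beads, DNA-barcoded and pooled with that sample. Pools were incubated with 200 nmole of a random double-stranded 16-mer DNA library in Tris/NaCl/DTT/glycerol buffer at room temperature for 30 min, then washed, crosslinked with 0.1% formaldehyde, proximity-ligated with BsaI/T4 ligase (1 h, 37 °C), PCR-amplified and sequenced on an Illumina NextSeq500.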
# [2] = molecular target: ETV5 (Homo sapiens, UniProt P41161 1-510); conditions: protein: recombinant; tags: N-terminal GST; dsDNA, one strand shown
# How it was run: as §1
# [3] = molecular target: HSF1 (Homo sapiens, UniProt Q00613 1-529); conditions: protein: recombinant; tags: N-terminal GST; chain copies: 3; dsDNA, one strand shown
# How it was run: as §1
# [4] = molecular target: T2, SPIC (Homo sapiens, UniProt Q8N5J4 1-248); conditions: protein: recombinant; tags: N-terminal GST; dsDNA, one strand shown
# T2 sequence: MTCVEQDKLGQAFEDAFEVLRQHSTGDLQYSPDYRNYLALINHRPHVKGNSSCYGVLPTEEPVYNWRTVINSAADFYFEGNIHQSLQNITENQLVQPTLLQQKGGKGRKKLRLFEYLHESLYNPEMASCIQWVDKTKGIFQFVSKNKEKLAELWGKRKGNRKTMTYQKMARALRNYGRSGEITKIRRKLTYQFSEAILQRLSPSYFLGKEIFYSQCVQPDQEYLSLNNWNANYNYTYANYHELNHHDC
# How it was run: as §1
# [5] = molecular target: ELF4 (Homo sapiens, UniProt Q99607 1-663); conditions: protein: recombinant; tags: N-terminal GST; dsDNA, one strand shown
# How it was run: as §1
# [6] = molecular target: T3, ELK4 (Homo sapiens, UniProt P28324-2 1-405); conditions: protein: recombinant; tags: N-terminal GST; dsDNA, one strand shown
# T3 sequence: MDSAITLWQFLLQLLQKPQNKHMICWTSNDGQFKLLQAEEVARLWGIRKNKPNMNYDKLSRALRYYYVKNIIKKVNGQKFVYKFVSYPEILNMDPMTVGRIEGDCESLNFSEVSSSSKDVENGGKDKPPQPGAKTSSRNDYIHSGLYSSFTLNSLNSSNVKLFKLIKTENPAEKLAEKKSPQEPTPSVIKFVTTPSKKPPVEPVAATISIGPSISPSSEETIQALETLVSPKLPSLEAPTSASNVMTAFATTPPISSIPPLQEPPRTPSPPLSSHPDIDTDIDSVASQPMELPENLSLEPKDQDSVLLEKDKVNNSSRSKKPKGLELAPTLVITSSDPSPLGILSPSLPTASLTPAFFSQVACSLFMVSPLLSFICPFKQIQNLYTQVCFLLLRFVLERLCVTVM
# How it was run: as §1
# [7] = molecular target: T4, ETV2 (Homo sapiens, UniProt O00321 1-342); conditions: protein: recombinant; tags: N-terminal GST; dsDNA, one strand shown
# T4 sequence: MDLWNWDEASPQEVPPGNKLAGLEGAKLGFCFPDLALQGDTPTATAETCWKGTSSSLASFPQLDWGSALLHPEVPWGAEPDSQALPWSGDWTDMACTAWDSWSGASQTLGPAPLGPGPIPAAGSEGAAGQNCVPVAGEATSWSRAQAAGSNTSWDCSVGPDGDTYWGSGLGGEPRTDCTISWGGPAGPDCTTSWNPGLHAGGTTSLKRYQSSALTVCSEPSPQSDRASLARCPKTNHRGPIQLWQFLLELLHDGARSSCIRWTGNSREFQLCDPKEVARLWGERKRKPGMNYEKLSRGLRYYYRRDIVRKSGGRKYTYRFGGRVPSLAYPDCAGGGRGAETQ
# How it was run: as §1
# [8] = molecular target: T5, ELF3 (Homo sapiens, UniProt P78545 1-371); conditions: protein: recombinant; tags: N-terminal GST; dsDNA, one strand shown
# T5 sequence: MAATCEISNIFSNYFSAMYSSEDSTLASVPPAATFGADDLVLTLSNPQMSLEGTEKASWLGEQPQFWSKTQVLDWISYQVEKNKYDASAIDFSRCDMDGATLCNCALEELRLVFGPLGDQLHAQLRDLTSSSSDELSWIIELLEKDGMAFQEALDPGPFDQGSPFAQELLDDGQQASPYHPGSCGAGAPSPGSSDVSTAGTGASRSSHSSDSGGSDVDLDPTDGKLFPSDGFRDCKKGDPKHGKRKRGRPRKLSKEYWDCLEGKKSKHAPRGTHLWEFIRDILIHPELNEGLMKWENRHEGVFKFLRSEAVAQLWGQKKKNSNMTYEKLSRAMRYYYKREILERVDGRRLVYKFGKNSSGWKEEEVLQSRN
# How it was run: as §1
# [9] = molecular target: CRX (Homo sapiens, UniProt O43186 1-299); conditions: protein: recombinant; tags: N-terminal GST; dsDNA, one strand shown
# How it was run: as §1
# [10] = molecular target: ETV1 (Homo sapiens, UniProt P50549 1-477); conditions: protein: recombinant; tags: N-terminal GST; dsDNA, one strand shown
# How it was run: as §1
# [11] = molecular target: T6, ERF (Homo sapiens, UniProt P50548 1-548); conditions: protein: recombinant; tags: N-terminal GST; dsDNA, one strand shown
# T6 sequence: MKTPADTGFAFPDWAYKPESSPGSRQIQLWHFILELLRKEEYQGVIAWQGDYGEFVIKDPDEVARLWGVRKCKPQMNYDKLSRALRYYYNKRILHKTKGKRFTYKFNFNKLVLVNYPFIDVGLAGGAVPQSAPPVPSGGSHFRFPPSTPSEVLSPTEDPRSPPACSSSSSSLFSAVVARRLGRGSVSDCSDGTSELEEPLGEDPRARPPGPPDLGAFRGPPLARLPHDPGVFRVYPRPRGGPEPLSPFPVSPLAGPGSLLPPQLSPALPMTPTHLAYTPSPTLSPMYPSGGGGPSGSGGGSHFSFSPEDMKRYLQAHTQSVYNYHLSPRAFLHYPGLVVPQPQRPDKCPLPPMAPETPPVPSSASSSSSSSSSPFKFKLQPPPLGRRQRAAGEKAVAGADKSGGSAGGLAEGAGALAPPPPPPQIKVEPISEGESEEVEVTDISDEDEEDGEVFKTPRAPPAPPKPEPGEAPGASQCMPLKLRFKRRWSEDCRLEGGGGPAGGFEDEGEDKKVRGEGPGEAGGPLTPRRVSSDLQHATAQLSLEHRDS
# How it was run: as §1
# [12] = molecular target: T7, ETV3L (Homo sapiens, UniProt Q6ZN32 1-361); conditions: protein: recombinant; tags: N-terminal GST; dsDNA, one strand shown
# T7 sequence: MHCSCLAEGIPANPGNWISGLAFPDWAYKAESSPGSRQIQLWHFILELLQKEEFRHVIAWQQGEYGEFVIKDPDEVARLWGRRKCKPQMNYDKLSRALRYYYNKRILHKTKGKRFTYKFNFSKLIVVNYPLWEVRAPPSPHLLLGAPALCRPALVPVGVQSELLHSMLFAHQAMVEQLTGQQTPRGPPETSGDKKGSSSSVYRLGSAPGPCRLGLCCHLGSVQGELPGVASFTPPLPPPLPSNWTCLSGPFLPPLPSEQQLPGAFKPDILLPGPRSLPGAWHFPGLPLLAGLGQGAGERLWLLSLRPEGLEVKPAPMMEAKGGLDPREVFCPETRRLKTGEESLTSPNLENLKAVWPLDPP
# How it was run: as §1
# [13] = molecular target: T8, ETS2 (Homo sapiens, UniProt P15036 1-469); conditions: protein: recombinant; tags: N-terminal GST; dsDNA, one strand shown
# T8 sequence: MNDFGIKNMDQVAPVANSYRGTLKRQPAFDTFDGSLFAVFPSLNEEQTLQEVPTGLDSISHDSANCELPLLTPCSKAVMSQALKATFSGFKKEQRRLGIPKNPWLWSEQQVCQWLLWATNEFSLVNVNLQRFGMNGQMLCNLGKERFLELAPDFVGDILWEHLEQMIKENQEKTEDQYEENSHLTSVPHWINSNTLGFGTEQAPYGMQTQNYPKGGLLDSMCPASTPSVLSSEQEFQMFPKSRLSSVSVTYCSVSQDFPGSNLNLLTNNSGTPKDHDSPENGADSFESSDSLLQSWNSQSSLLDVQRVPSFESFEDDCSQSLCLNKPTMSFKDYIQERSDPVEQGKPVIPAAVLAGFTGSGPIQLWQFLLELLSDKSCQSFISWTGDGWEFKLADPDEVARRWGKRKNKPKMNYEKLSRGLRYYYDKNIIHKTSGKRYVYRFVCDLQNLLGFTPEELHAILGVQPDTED
# How it was run: as §1
# [14] = molecular target: T9, SPDEF (Homo sapiens, UniProt O95238 1-335); conditions: protein: recombinant; tags: N-terminal GST; dsDNA, one strand shown
# T9 sequence: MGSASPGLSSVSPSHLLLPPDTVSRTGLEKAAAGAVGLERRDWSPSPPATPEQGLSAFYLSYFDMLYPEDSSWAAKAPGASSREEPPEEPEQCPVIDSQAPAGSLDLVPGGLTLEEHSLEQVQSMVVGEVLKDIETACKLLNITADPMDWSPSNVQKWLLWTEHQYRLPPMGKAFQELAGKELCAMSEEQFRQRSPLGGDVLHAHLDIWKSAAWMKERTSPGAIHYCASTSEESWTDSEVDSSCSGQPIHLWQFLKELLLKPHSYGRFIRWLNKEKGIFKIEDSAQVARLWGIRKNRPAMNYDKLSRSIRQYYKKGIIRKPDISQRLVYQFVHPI
# How it was run: as §1
# [15] = molecular target: T10, ETV7 (Homo sapiens, UniProt Q9Y603 1-341); conditions: protein: recombinant; tags: N-terminal GST; dsDNA, one strand shown
# T10 sequence: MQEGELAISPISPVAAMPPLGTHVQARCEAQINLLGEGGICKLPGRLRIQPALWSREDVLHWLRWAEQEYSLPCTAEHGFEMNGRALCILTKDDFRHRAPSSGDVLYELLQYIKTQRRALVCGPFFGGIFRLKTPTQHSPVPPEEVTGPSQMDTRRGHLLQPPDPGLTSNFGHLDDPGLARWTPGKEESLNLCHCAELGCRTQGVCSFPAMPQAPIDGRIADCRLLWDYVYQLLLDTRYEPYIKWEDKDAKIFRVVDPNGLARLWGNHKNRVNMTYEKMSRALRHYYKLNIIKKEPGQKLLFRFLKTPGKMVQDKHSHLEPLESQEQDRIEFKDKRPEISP
# How it was run: as §1
# [16] = molecular target: T11, ELF5 (Homo sapiens, UniProt Q9UKW6-2 1-255); conditions: protein: recombinant; tags: N-terminal GST; dsDNA, one strand shown
# T11 sequence: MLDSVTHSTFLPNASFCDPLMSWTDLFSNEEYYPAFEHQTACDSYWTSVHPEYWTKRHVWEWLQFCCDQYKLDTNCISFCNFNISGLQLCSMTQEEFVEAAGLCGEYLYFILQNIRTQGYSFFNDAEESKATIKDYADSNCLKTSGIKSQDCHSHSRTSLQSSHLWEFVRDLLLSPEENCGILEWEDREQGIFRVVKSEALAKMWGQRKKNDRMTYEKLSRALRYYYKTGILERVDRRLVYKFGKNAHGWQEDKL
# How it was run: as §1
# [17] = molecular target: T12, ETV3 (Homo sapiens, UniProt P41162-2 1-143); conditions: protein: recombinant; tags: N-terminal GST; dsDNA, one strand shown
# T12 sequence: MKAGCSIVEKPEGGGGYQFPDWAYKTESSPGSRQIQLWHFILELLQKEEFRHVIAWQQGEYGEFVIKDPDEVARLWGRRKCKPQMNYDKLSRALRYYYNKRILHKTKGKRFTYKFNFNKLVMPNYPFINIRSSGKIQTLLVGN
# How it was run: as §1
# [18] = molecular target: ETV6 (Homo sapiens, UniProt P41212 1-452); conditions: protein: recombinant; tags: N-terminal GST; dsDNA, one strand shown
# How it was run: as §1
# ETV1, sequence (P50549 whole entry): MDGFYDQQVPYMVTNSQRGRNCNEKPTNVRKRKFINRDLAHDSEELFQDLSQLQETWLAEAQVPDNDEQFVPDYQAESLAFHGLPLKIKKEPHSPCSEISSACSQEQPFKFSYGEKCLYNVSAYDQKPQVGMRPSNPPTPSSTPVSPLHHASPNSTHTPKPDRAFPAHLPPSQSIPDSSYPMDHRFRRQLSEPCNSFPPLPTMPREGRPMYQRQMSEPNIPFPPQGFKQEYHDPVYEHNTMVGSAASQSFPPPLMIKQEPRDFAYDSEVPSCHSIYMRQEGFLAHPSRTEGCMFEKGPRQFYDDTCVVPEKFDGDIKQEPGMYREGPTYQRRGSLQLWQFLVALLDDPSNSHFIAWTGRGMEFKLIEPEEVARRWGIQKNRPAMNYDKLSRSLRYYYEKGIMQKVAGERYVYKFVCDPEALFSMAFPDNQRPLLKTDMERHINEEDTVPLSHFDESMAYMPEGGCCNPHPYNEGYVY
# ETV5, sequence (P41161 whole entry): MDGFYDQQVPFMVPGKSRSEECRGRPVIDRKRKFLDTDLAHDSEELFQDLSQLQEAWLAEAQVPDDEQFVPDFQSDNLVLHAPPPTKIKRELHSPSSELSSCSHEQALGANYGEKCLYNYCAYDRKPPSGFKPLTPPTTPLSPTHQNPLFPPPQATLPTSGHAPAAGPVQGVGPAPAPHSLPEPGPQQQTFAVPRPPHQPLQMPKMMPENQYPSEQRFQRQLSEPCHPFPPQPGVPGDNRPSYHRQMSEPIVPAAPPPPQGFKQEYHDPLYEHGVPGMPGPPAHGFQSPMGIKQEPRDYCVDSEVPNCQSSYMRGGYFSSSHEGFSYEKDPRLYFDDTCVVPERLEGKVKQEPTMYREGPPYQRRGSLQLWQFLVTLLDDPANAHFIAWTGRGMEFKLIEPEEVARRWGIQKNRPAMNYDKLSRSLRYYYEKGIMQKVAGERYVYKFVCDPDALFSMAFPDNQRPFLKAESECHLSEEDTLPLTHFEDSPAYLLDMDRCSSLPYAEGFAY
# ETV6, sequence (P41212 whole entry): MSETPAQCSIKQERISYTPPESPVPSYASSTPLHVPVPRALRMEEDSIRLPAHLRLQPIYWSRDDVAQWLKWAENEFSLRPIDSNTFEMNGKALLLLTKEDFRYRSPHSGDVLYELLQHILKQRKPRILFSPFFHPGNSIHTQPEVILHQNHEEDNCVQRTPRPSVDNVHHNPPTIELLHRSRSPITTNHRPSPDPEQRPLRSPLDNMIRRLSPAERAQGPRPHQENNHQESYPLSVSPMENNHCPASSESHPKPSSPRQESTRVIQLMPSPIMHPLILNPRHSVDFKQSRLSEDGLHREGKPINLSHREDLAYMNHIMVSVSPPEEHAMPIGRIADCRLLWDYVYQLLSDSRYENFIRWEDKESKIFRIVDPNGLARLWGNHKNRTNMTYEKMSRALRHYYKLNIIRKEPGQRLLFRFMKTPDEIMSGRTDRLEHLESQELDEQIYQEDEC
# CRX, sequence (O43186 whole entry): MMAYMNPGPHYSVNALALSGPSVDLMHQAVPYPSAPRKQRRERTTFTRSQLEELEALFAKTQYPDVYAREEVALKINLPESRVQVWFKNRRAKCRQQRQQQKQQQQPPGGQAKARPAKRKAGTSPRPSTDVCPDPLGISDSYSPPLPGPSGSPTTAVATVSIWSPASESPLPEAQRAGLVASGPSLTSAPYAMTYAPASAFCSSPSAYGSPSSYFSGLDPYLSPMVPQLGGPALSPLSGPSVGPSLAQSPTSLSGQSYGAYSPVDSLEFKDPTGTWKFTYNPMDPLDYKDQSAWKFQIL
# ELF4, sequence (Q99607 whole entry): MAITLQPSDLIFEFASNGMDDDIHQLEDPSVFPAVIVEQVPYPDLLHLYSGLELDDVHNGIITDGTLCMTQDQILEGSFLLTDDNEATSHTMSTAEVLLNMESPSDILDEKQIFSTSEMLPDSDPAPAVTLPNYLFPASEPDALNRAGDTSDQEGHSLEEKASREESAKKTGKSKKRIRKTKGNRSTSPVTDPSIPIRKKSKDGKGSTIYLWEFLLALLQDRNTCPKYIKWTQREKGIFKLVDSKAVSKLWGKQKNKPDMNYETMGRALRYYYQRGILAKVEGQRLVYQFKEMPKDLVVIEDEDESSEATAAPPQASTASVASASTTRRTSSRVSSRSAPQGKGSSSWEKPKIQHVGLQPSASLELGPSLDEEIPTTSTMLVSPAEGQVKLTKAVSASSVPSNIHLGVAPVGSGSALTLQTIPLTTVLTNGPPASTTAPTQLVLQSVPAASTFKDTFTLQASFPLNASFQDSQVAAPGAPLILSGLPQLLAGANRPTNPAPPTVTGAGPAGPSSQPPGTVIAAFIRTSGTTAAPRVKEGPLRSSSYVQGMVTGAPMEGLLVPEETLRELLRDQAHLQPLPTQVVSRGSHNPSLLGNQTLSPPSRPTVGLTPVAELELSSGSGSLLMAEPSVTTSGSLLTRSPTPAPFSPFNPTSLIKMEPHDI
# HSF1, sequence (Q00613 whole entry): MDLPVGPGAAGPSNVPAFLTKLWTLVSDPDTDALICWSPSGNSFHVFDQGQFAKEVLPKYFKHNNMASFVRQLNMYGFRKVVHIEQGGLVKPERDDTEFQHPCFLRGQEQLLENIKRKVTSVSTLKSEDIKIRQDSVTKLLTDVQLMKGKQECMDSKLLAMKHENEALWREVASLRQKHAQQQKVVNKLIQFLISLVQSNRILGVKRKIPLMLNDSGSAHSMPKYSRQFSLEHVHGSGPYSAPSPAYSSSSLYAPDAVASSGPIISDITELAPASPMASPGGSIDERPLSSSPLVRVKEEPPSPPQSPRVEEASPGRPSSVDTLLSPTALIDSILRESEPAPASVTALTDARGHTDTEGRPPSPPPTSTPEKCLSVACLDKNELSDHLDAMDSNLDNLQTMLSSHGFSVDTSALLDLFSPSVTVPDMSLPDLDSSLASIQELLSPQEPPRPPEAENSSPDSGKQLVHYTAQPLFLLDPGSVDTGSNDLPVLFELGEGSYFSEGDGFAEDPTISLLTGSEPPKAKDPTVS
sequence,measurement,setting,value
CTTTAC,binding signal,[1],"1.31 fold enrichment (6-mer frequency, TF over GST control)"
same,binding signal,[2],"1.3 fold enrichment (6-mer frequency, TF over GST control)"
same,binding signal,[3],"1.37 fold enrichment (6-mer frequency, TF over GST control)"
same,binding signal,[4],"1.4 fold enrichment (6-mer frequency, TF over GST control)"
same,binding signal,[5],"1.45 fold enrichment (6-mer frequency, TF over GST control)"
same,binding signal,[6],"1.44 fold enrichment (6-mer frequency, TF over GST control)"
same,binding signal,[7],"1.41 fold enrichment (6-mer frequency, TF over GST control)"
same,binding signal,[8],"1.44 fold enrichment (6-mer frequency, TF over GST control)"
same,binding signal,[9],"1.51 fold enrichment (6-mer frequency, TF over GST control)"
same,binding signal,[10],"1.3 fold enrichment (6-mer frequency, TF over GST control)"
same,binding signal,[11],"1.3 fold enrichment (6-mer frequency, TF over GST control)"
same,binding signal,[12],"1.46 fold enrichment (6-mer frequency, TF over GST control)"
same,binding signal,[13],"1.36 fold enrichment (6-mer frequency, TF over GST control)"
same,binding signal,[14],"1.35 fold enrichment (6-mer frequency, TF over GST control)"
same,binding signal,[15],"1.38 fold enrichment (6-mer frequency, TF over GST control)"
same,binding signal,[16],"1.35 fold enrichment (6-mer frequency, TF over GST control)"
same,binding signal,[17],"1.39 fold enrichment (6-mer frequency, TF over GST control)"
same,binding signal,[18],"1.41 fold enrichment (6-mer frequency, TF over GST control)"
